# Test results reported in PubChem BioAssay (NCI).
# The panel holds about 83,000 compounds, 20% with a hit somewhere; the sample as a whole holds those more often.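 Note: values are percent growth. 100 is the growth of untreated cells, values between 100 and 0 indicate rising inhibition; between -100 and 0 indicates cell death.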 Values without a mark were called inactive. Activity calls are given as the source filed them. How the source made its calls: active means growth percent below 10; inactive means the rest.
# Key:
# Experiment in all cases: NCI-60 one-dose screen, 48 h (100 = growth as untreated, 0 = no growth, -100 = all killed)
# Conditions in all cases: 10 µM unless noted
# SK-MEL-2 melanoma = tested on: SK-MEL-2 melanoma
# SN12C renal = tested on: SN12C renal
# UO-31 renal = tested on: UO-31 renal
# TK-10 renal = tested on: TK-10 renal
# ACHN renal = tested on: ACHN renal
# A498 renal = tested on: A498 renal
# CCRF-CEM leukemia = tested on: CCRF-CEM leukemia
# MOLT-4 leukemia = tested on: MOLT-4 leukemia
# SR leukemia = tested on: SR leukemia
# RPMI-8226 leukemia = tested on: RPMI-8226 leukemia
# OVCAR-8 ovarian = tested on: OVCAR-8 ovarian
# OVCAR-5 ovarian = tested on: OVCAR-5 ovarian
# OVCAR-4 ovarian = tested on: OVCAR-4 ovarian
# SK-OV-3 ovarian = tested on: SK-OV-3 ovarian
# IGROV1 ovarian = tested on: IGROV1 ovarian
# OVCAR-3 ovarian = tested on: OVCAR-3 ovarian
# HS 578T breast = tested on: HS 578T breast
# NCI/ADR-RES ovarian = tested on: NCI/ADR-RES ovarian
# CAKI-1 renal = tested on: CAKI-1 renal
Structure (SMILES),growth (SK-MEL-2 melanoma) [%],growth (SN12C renal),growth (UO-31 renal),growth (TK-10 renal),growth (ACHN renal),growth (A498 renal),growth (CCRF-CEM leukemia),growth (MOLT-4 leukemia),growth (SR leukemia),growth (RPMI-8226 leukemia),growth (OVCAR-8 ovarian),growth (OVCAR-5 ovarian),growth (OVCAR-4 ovarian),growth (SK-OV-3 ovarian),growth (IGROV1 ovarian),growth (OVCAR-3 ovarian),growth (HS 578T breast),growth (NCI/ADR-RES ovarian),growth (CAKI-1 renal)
CC(=O)OCC1OC(OC2=C(CC=C(Cl)Cl)C(=O)c3ccccc3C2=O)C(OC(C)=O)C(OC(C)=O)C1OC(C)=O (centres undefined),61.3,85.8%,69.3%,117%,59.9%,75.4%,-19.3% (active),-21.1% (active),-3.56% (active),9.85% (active),18%,105%,-34.4% (active),96%,83.4%,46.4%,96.9%,93.1%,
Cc1cccc(NC(=O)c2sc3nc4c(cc3c2N)C(=O)CCC4)c1,64.7,44.2%,41.2%,75.6%,51.9%,-12.2% (active),25.4%,51.1%,26.2%,31.6%,52.2%,44.6%,40.1%,35.3%,-4.52% (active),7.66% (active),18.6%,17.4%,
COc1ccc(C(=O)/C=C/c2c(Cl)c3c(c(OC)c2Cl)OCC(=O)N3)cc1,,27.8%,56.7%,57.3%,41.8%,83.5%,5.04% (active),0.538% (active),3.68% (active),3.79% (active),6.16% (active),76.8%,47.2%,77.9%,63.1%,10.9%,39.4%,19.4%,20.2%
COc1ccc2nc3cc(Cl)ccc3c(N3CCN(c4nccc(Nc5ccccc5)n4)CC3)c2c1,,62%,43.7%,65.6%,52.1%,16.6%,7.71% (active),5.37% (active),26.9%,45.2%,67.8%,99.5%,50.8%,96.2%,78.8%,50.7%,88.1%,69.9%,51.2%
O=C1CC(c2nc3ccccc3s2)CN1C1CCCCC1 (centres undefined),,93.5%,70.5%,121%,98.5%,73.2%,,90.9%,97.1%,98.4%,95.4%,99.8%,94.1%,91.6%,95%,101%,98.9%,89.4%,89.1%
CC1=C(NCCN2CCCC2)C(=O)c2c(OCc3ccc(C(F)(F)F)cc3)cccc2C1=O,,86.1%,62.1%,91.8%,92.6%,,1.19% (active),12.2%,-15.7% (active),29.7%,77%,90.1%,84.7%,95.6%,,83.6%,87.6%,87.5%,59.9%
CC(=O)N1CC(Nc2ccc(OC(F)(F)F)cc2)=CC1=O,,56.7%,65.7%,51.9%,53.4%,,11%,27.1%,25.3%,21.9%,26.1%,92.6%,87.2%,31.3%,50.3%,9.26% (active),38.9%,15.4%,30%
CN(C)CC(=O)Nc1ccc(Cn2nnc3c2C(=O)c2nnn(Cc4ccc(NC(=O)CN(C)C)cc4)c2C3=O)cc1,,-47.3% (active),-20.6% (active),-14.2% (active),-15.9% (active),,-32.9% (active),,,-34% (active),-31.6% (active),-35.7% (active),-94.9% (active),-44% (active),-74.4% (active),-59.1% (active),7.7% (active),88.6%,41.9%
Cn1cc(-c2ccc(-c3cn(C)c4ncccc34)[nH]2)c2cccnc21,,75.6%,-81.3% (active),-30% (active),4.29% (active),83.3%,28.3%,,,31.9%,23.3%,-6.91% (active),-44.4% (active),106%,73.8%,-36.9% (active),45.7%,76%,54.6%
O=C(CCCN1CCOCC1)Nc1ccc(Cn2nnc3c2C(=O)c2nnn(Cc4ccc(NC(=O)CCCN5CCOCC5)cc4)c2C3=O)cc1,,-40.7% (active),103%,116%,97.9%,,-3.08% (active),-21.5% (active),10.6%,37.5%,38.5%,121%,-65.7% (active),92.1%,3.22% (active),-1.11% (active),101%,102%,88.6%
O=C(CCN1CCOCC1)Nc1ccc(Cn2nnc3c2C(=O)c2nnn(Cc4ccc(NC(=O)CCN5CCOCC5)cc4)c2C3=O)cc1,,-40.7% (active),108%,123%,96.6%,71.8%,-15.4% (active),,,5.5% (active),45.6%,110%,-81.4% (active),95.4%,-19.8% (active),-1.65% (active),44.9%,109%,90.6%
CCOc1ccc(Nc2nc(-c3c(C)nc4ncccn34)cs2)cc1,,14.3%,33.9%,54.1%,20.5%,-17.2% (active),,8.54% (active),6.09% (active),,16.5%,20.7%,39.6%,3.86% (active),33.7%,-20.9% (active),34.1%,8.95% (active),34.1%
COc1ccc(/C=c2/c(=O)[nH]c3nc4sc(C)c(C)c4c(=O)n23)cc1,,84%,73%,101%,91.5%,101%,66.9%,62.3%,53.9%,82.9%,77.8%,105%,81.8%,102%,97.8%,101%,99.6%,79.3%,74.2%
COc1ccc2nc3cc(Cl)ccc3c(N3CCN(c4nccc(Nc5ccc(Cl)cc5)n4)CC3)c2c1,,74%,54.8%,55.8%,58.2%,,5.59% (active),3.98% (active),30.4%,43.9%,80.7%,90.6%,60.7%,88.4%,83.1%,49.5%,84.3%,80.7%,46.4%
O=C(Nc1cccc2[nH]c(C(F)(F)F)nc12)c1ccc(Br)cc1F,,26.5%,10.9%,52.8%,33.5%,-0.338% (active),47.1%,26.9%,18.5%,4.55% (active),33.2%,98.9%,11.8%,65.1%,42.2%,24.4%,70.4%,10.8%,14.6%
COc1ccc2nc3cc(Cl)ccc3c(N3CCN(c4ccnc(N5CCN(C)CC5)n4)CC3)c2c1,,36.9%,51.2%,8.16% (active),36.9%,68.1%,-27.9% (active),-24% (active),-26.9% (active),11.2%,41.2%,81.4%,46.2%,87.2%,72.9%,-39.4% (active),106%,84.9%,49.7%
O=C1/C(=C/c2ccc(Cl)cc2Cl)CN(S(=O)(=O)c2ccccc2)C/C1=C\c1ccc(Cl)cc1Cl,,-47.5% (active),-61.4% (active),-22.2% (active),2.01% (active),76.4%,-13.2% (active),3.37% (active),-11.6% (active),-21.9% (active),13.6%,-3.2% (active),22.6%,44.7%,-24.3% (active),-36.4% (active),37.9%,20.5%,-66.1% (active)
O=c1c2cccc3c(NC4CCCCC4)ccc(c32)c2nc3ccccc3n12,,87%,41.4%,77.4%,72.9%,99.1%,65.4%,49.8%,1.11% (active),75.6%,97.9%,103%,80.1%,98.3%,41.2%,86.8%,96%,95.5%,47.2%
